Several values for one entry are separate records, joined by “and”; a condition that tells them apart may be missing. Identical values can stand only once. Compounds without any hit were thinned out: in the full panel of roughly 79,000, 15% have a hit. Unmarked numbers belong to inactive results. Activity calls are given as the source filed them. Rule as the data show it: active = growth inhibition above about 70%; inactive = the rest.
assay: NCI Yeast Anticancer Drug Screen. Data for the rad50 strain (AID 155);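 also: 0% = growth of vehicle-only cultures of the same strain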; conditions: S. cerevisiae rad50 strain growth inhibition; at 50.0 µM; hits give high values
Procedure, shortened: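 Inhibition values express reduced yeast growth in compound-treated cultures relative to vehicle-treated controls.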

Row | Structure (SMILES) | growth inhibition
1 | C/C(=N\NC(=S)N1CCN(c2ccccn2)CC1)c1nccs1 | 86.5% (active)
2 | Clc1nc(Cl)c(Cl)c(Cl)n1 | 64%
3 | COc1ccc(COc2ccc(C(=O)CCN3CCOCC3)cc2)cc1 | 96.8% (active)
4 | O/N=C/c1cc(I)c(O)c(I)c1 | 98.8% (active)
5 | COC1OC2COC(c3ccccc3)OC2C(O)C1OS(=O)(=O)c1ccc(C)cc1 (configuration not stated) | 46.5% and 3.9%
6 | C=C1CC2(CC(c3ccccc3C)OC(c3ccccc3C)C2)OC1=O (configuration not stated) | 77.7% (active)
7 | Cc1ccc2c(c1)C1(C)OC(C=CC1=O)O2 (configuration not stated) | 88.2% (active)
8 | COc1cc(OC)c(OC)cc1/C=C\c1ccnc2ccccc12 | 33.8%
9 | Cc1n(Cc2ccccc2)c2c([n+]1C)C(=O)c1ccccc1C2=O | 86.2% (active)
10 | O=[N+]([O-])c1cc2c(cc1S(=O)(=O)O)C1C(C3C2C2(Cl)C(Cl)=C(Cl)C3(Cl)C2(Cl)Cl)C2(Cl)C(Cl)=C(Cl)C1(Cl)C2(Cl)Cl (configuration not stated) | 66.2%
11 | CCOC(=O)Nc1c(C)cc(C)c(Br)c1C | 97.2% (active)
12 | COc1cc2c(c(OC)c1OC)-c1ccc(SC)c(=O)cc1C(NC(=O)c1ccccc1)CC2 (configuration not stated) | 79.8% (active)
13 | CCCCCCCCCCS(=O)CC(CO)NC(=O)/C=C/c1c(C)[nH]c(=O)[nH]c1=O (configuration not stated) | 86.2% (active)
14 | C/C(N=NC(=S)N1CCCCCC1)=C1\C=CC=CN1O | 72.9% (active)
15 | Cc1cc(NCCCCCCCNc2cc(C)nc3cc([N+](=O)[O-])ccc23)c2ccc([N+](=O)[O-])cc2n1 | 68.5%
16 | CC1CC[P+](c2ccccc2)(c2ccccc2)c2c1ccc1ccccc21 (configuration not stated) | 84.9% (active)
17 | O=C1C(Cl)=C(N2CCN(C3=C(Cl)C(=O)c4ccccc4C3=O)CC2)C(=O)c2ccccc21 | 84.4% (active)
18 | CCN1CCC(O)(c2ccc(Oc3ccccc3)cc2)C(C(=O)c2ccc(Oc3ccccc3)cc2)C1 (configuration not stated) | 32.9%
19 | Cc1ccc(NCCN(C)C)c2c(=O)c3cc(O)ccc3sc12 | 88.7% (active)
20 | COc1ccc2nc(C)cc(NCCCCCCCCCNc3cc(C)nc4ccc(OC)cc34)c2c1 | 83.4% (active)
21 | Cc1n(-c2ccccc2)c2c([n+]1Cc1ccc([N+](=O)[O-])cc1)C(=O)c1ccccc1C2=O | 85.2% (active)
22 | CC1(O)Cc2c(O)c3c(c(O)c2CC1O)C(=O)C=CC3=O (configuration not stated) | 72.2% (active)
23 | c1ccc(C2=NC(c3ccccc3)=NS(S3=NC(c4ccccc4)=NC(c4ccccc4)=N3)=N2)cc1 (configuration not stated) | 74.7% (active)
24 | CC[C@](O)(CC(=O)O[C@H]1C(=O)O[C@@H]2C[C@H]3C(C)=CC(=O)[C@@H](O)[C@]3(C)[C@H]3[C@@]4(O)OC[C@]32[C@@H]1[C@@H](C)[C@H]4O)C(C)C | 88.9% (active)

assay: NCI Yeast Anticancer Drug Screen. Data for the mec2-1 strain (AID 157); conditions: S. cerevisiae mec2-1 strain, at 5.0 µM (retest, dose inferred, filed as 0.5), hits give high values
Procedure, shortened: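 Mutant yeast (mec2-1) grown with compound; growth inhibition relative to vehicle control reported.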

Row | Structure (SMILES) | growth inhibition
25 | COc1cccc2c1C(=O)c1c(O)c3c(c(O)c1C2=O)C[C@@](O)(C(C)=O)C[C@@H]3OC1CC(O)C(O)C(C)O1 (some centres not stated) | 21%
26 | COc1cccc2c1C(=O)c1c(O)c3c(c(O)c1C2=O)C[C@@](O)(C(C)=O)C[C@@H]3OC1CC(N(C)C)C(O)C(C)O1 (some centres not stated) | 98% (active)
27 | C[N+]1(C)CCC(c2ccccc2)(c2ccccc2)C(=O)C1 | -15%
28 | CC[C@@]1(OC(=O)C(N)CCCCN)C(=O)OCc2c1cc1n(c2=O)Cc2cc3ccccc3nc2-1 (some centres not stated) | 44%
29 | CCN(CCO)CCNc1ccc(C)c2sc3ccccc3c(=O)c12 | 13%
30 | NC(=O)SCC(=O)NNc1ccccc1 | 1%
31 | CCN(CC)c1ccc(C(=C2C=CC(=[N+](CC)CC)C=C2)c2ccc(N(CC)CC)cc2)cc1 | 98% (active)
32 | Nc1ncnc2c(C3OC(CO)C(O)C3O)scc12 (configuration not stated) | 12%
33 | Nc1ccc(Cn2ccc3c4c(N)nc(N)nc4ccc32)cc1 | 29%
34 | Cc1n(CC(C)C)c2c([n+]1C)C(=O)c1ccccc1C2=O | 44%
35 | c1ccc(Cc2cc3ccccc3c3ccccc23)cc1 | 5%
36 | Nc1nc(N)c2c(Cl)c(CNc3ccc(Cl)c(Cl)c3)ccc2n1 | 97% (active)
37 | C=C1CC2(CC(c3ccccc3OC)OC(c3ccccc3OC)C2)OC1=O (configuration not stated) | 15%
38 | O=[N+]([O-])c1c(Cl)nc2ccccn12 | 3%
39 | C/C(=N\NC(=S)N1CCN(c2ccccn2)CC1)c1nccs1 | 43%
40 | Clc1nc(Cl)c(Cl)c(Cl)n1 | 23%
41 | COc1ccc(COc2ccc(C(=O)CCN3CCOCC3)cc2)cc1 | 38%
42 | O/N=C/c1cc(I)c(O)c(I)c1 | 97% (active)
43 | COC1OC2COC(c3ccccc3)OC2C(O)C1OS(=O)(=O)c1ccc(C)cc1 (configuration not stated) | 0%

Row | Structure (SMILES) | growth inhibition
44 | C=C1CC2(CC(c3ccccc3C)OC(c3ccccc3C)C2)OC1=O (configuration not stated) | 53%
45 | Cc1ccc2c(c1)C1(C)OC(C=CC1=O)O2 (configuration not stated) | 97% (active)
46 | COc1cc(OC)c(OC)cc1/C=C\c1ccnc2ccccc12 | 13%
47 | Cc1n(Cc2ccccc2)c2c([n+]1C)C(=O)c1ccccc1C2=O | 50%
48 | O=[N+]([O-])c1cc2c(cc1S(=O)(=O)O)C1C(C3C2C2(Cl)C(Cl)=C(Cl)C3(Cl)C2(Cl)Cl)C2(Cl)C(Cl)=C(Cl)C1(Cl)C2(Cl)Cl (configuration not stated) | -10%
49 | CCOC(=O)Nc1c(C)cc(C)c(Br)c1C | -12%
50 | COc1cc2c(c(OC)c1OC)-c1ccc(SC)c(=O)cc1C(NC(=O)c1ccccc1)CC2 (configuration not stated) | -20%
51 | CCCCCCCCCCS(=O)CC(CO)NC(=O)/C=C/c1c(C)[nH]c(=O)[nH]c1=O (configuration not stated) | 20%
52 | C/C(N=NC(=S)N1CCCCCC1)=C1\C=CC=CN1O | 12%
53 | Cc1cc(NCCCCCCCNc2cc(C)nc3cc([N+](=O)[O-])ccc23)c2ccc([N+](=O)[O-])cc2n1 | 15%
54 | CC1CC[P+](c2ccccc2)(c2ccccc2)c2c1ccc1ccccc21 (configuration not stated) | 54%
55 | O=C1C(Cl)=C(N2CCN(C3=C(Cl)C(=O)c4ccccc4C3=O)CC2)C(=O)c2ccccc21 | 8%
56 | CCN1CCC(O)(c2ccc(Oc3ccccc3)cc2)C(C(=O)c2ccc(Oc3ccccc3)cc2)C1 (configuration not stated) | -10%
57 | Cc1ccc(NCCN(C)C)c2c(=O)c3cc(O)ccc3sc12 | 5%
58 | COc1ccc2nc(C)cc(NCCCCCCCCCNc3cc(C)nc4ccc(OC)cc34)c2c1 | -30%
59 | Cc1n(-c2ccccc2)c2c([n+]1Cc1ccc([N+](=O)[O-])cc1)C(=O)c1ccccc1C2=O | -7%
60 | CC1(O)Cc2c(O)c3c(c(O)c2CC1O)C(=O)C=CC3=O (configuration not stated) | 6%
61 | c1ccc(C2=NC(c3ccccc3)=NS(S3=NC(c4ccccc4)=NC(c4ccccc4)=N3)=N2)cc1 (configuration not stated) | 5%
62 | CC[C@](O)(CC(=O)O[C@H]1C(=O)O[C@@H]2C[C@H]3C(C)=CC(=O)[C@@H](O)[C@]3(C)[C@H]3[C@@]4(O)OC[C@]32[C@@H]1[C@@H](C)[C@H]4O)C(C)C | 35%

Reference: PubChem BioAssay (NCI)
